According to PubChem BioAssay (EPA / NIEHS):
Active and inactive are the calls of the source. The calls were made as follows: active = hit-call score of the fitted dose curve at least 0.9, where 1 is the maximum; inactive = score below 0.9.

Columns and labels:
Settings in all cases: mRNA level, 48 h; actives raise or lower the signal
[1] = read-out: solute carrier (SLCO1B1), SLCO1B1 (gene 10599); test: LTEA_HepaRG_SLCO1B1: Life Technologies and Expression Analysis (LTEA) Assay for solute carrier (SLCO1B1) using HepaRG (AID 2283530)
Procedure, shortened: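 HepaRG, serum-free induction medium, 48 h dosing, 8-pt half-log from 100 uM, 0.5% DMSO vehicle, duplicates. Readout: SLCO1B1 mRNA, qRT-PCR, ACTB/GAPDH/POLR2A normalization; up or down fit vs DMSO.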

[2] = read-out: sulfotransferase 2A1 (SULT2A1), SULT2A1 (gene 6822); test: LTEA_HepaRG_SULT2A1: Life Technologies and Expression Analysis (LTEA) Assay for sulfotransferase 2A1 (SULT2A1) using HepaRG (AID 2283531)
Procedure, shortened: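 Transcript levels of SULT2A1, quantified by qRT-PCR and normalized to three housekeeping genes, serve as the readout. Human HepaRG cultures receive test chemicals for 48 h at up to 100 uM in half-log steps, with 0.5% DMSO vehicle.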

[3] = read-out: Transforming Growth Factor (TGFA), TGFA (gene 7039); test: LTEA_HepaRG_TGFA: Life Technologies and Expression Analysis (LTEA) Assay for Transforming Growth Factor (TGFA) using HepaRG (AID 2283532)
Procedure, shortened: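 qRT-PCR read-out of TGFA transcript, normalized to three housekeeping genes, fitted bidirectionally against 0.5% DMSO baseline. Human HepaRG cultures received chemicals for 48 h at eight half-log concentrations, top 100 uM.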

[4] = read-out: Transforming Growth Factor (TGFB1), TGFB1 (gene 7040); test: LTEA_HepaRG_TGFB1: Life Technologies and Expression Analysis (LTEA) Assay for Transforming Growth Factor (TGFB1) Transporter using HepaRG (AID 2283533)
Procedure, shortened: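 HepaRG, 48 h post-plating, switched to serum-free induction medium; chemicals 100 uM top, half-log, 8 pts, 0.5% DMSO, dup; 48 h exposure; RNA → Fluidigm TaqMan qRT-PCR; norm ACTB/GAPDH/POLR2A; bidirectional fit vs DMSO.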

[5] = read-out: TIMP1, TIMP1 (gene 7076); test: LTEA_HepaRG_TIMP1: Life Technologies and Expression Analysis (LTEA) Assay for TIMP1 using HepaRG (AID 2283534)
Procedure, shortened: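 Readout is TIMP1 mRNA level measured by qRT-PCR and normalized to three housekeeping genes. Human HepaRG cells were treated for 48 h in duplicate at eight concentrations up to 100 uM (0.5% DMSO); gain or loss fitted against DMSO.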

[6] = read-out: Tumor necrosis factor receptor 1 (TNFRSF1A), TNFRSF1A (gene 7132); test: LTEA_HepaRG_TNFRSF1A: Life Technologies and Expression Analysis (LTEA) Assay for Tumor necrosis factor receptor 1 (TNFRSF1A) using HepaRG (AID 2283535)
Procedure, shortened: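 Read-out is TNFRSF1A transcript level by TaqMan qRT-PCR, normalized to three housekeeping genes, scored as gain or loss of signal versus 0.5% DMSO. Human HepaRG cells received test chemicals for 48 h at up to 100 uM (half-log series).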

[7] = read-out: Thyroid Hormone Responsive (THRSP), THRSP (gene 7069); test: LTEA_HepaRG_THRSP: Life Technologies and Expression Analysis (LTEA) Assay for Thyroid Hormone Responsive (THRSP) using HepaRG (AID 2283536)
Procedure, shortened: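 qRT-PCR read-out (Fluidigm TaqMan), housekeeping-normalized (ACTB/GAPDH/POLR2A). HepaRG, 48 h chemical exposure, 8-pt half-log series from 100 uM in 0.5% DMSO, duplicates. Bidirectional curve fit vs 0.5% DMSO baseline.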

[8] = read-out: Cellular tumor antigen p53 (Homo sapiens) (UniProt P04637); test: LTEA_HepaRG_TP53: Life Technologies and Expression Analysis (LTEA) Assay for Tumor Protein P53 (TP53) using HepaRG (AID 2283537)
Procedure, shortened: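 Read-out is TP53 transcript level by microfluidic qRT-PCR, normalised to three housekeeping genes and fitted bidirectionally against DMSO. Human HepaRG cells received compounds for 48 h, highest concentration 100 uM.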

[9] = read-out: UDP glucuronosyltransferase (UGT1A1), UGT1A1 (gene 54658); test: LTEA_HepaRG_UGT1A1: Life Technologies and Expression Analysis (LTEA) Assay for UDP glucuronosyltransferase (UGT1A1) using HepaRG (AID 2283538)
Procedure, shortened: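 mRNA induction or loss of UGT1A1, by TaqMan qRT-PCR, in duplicate HepaRG wells after 48 h exposure to half-log dilutions topping at 100 uM; DMSO (0.5%) served as baseline.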

[10] = read-out: UDP glucuronosyltransferase (UGT1A6), UGT1A6 (gene 54578); test: LTEA_HepaRG_UGT1A6: Life Technologies and Expression Analysis (LTEA) Assay for UDP glucuronosyltransferase (UGT1A6) using HepaRG (AID 2283539)
Procedure, shortened: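 HepaRG, 48 h post-plating switch to serum-free induction medium; chemical 48 h, 100 uM top, half-log x8, duplicate, 0.5% DMSO. Phenobarbital 1mM induction control. UGT1A6 mRNA by TaqMan qRT-PCR; gain/loss fit vs DMSO.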

Measured: outcome

Chain of Cellular tumor antigen p53 (Homo sapiens) (P04637 whole entry, looked up): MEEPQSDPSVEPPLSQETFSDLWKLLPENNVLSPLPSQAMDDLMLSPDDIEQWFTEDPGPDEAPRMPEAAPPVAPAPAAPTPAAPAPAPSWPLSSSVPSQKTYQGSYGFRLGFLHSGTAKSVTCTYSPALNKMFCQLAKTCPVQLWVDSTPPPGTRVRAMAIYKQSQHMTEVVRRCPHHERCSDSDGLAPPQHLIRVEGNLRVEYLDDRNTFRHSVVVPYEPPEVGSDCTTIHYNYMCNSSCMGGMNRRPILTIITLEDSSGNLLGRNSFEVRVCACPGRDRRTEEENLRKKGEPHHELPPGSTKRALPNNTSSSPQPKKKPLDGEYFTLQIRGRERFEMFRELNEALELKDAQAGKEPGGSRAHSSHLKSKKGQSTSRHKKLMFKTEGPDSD

CS(=O)(=O)OCCCCOS(C)(=O)=O
inactive: [1] | [2] | [3] | [4] | [5] | [6] | [7] | [8] | [9] | [10]
